The target of test [1] is Rap guanine nucleotide exchange factor 3 (Homo sapiens) (UniProt O95398). The test is described as follows: Confirmatory qHTS for antagonist of cAMP-regulated guanine nucleotide exchange factor 3 (EPAC1) (AID 1645880).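 For activity, negative = inhibition: plate controls were DMSO only for no effect and full effect of the ATA control for full effect.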 Note: nearly all actives have a fitted effect of over 55% in size. Note: potency is the fitted concentration of half-maximal effect. Conditions: EPAC1 Rap1B-BODIPY-GDP exchange, fluorescence; activity, negative = inhibition: at 115 µM (top of the series). The essentials:
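Nucleotide exchange uses 100 nM EPAC1, 250 nM RAP1B-BODIPY-GDP and 50 uM GDP, with compounds in a concentration-titration series. After 5 min at room temperature, fluorescence (480 nm ex/540 nm em) is read every 5 min for 30 min. Data are normalized to control ATA and DMSO.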
(In general: qHTS replaces the single test concentration by a dilution series.)

The target is the same in test [2]. In words: Confirmatory qHTS for agonist of cAMP-regulated guanine nucleotide exchange factor 3 (EPAC1) (AID 1645881).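 Note: EPAC1 catalysed release of BODIPY-GDP from Rap1B seen as fluorescence loss; 100% = effect of cAMP agonist control; nearly all actives have a fitted effect of over 75% in size.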
In test [3] the target is Rap guanine nucleotide exchange factor 4 (Homo sapiens) (UniProt Q8WZA2). The test is described as follows: Confirmatory qHTS for agonist of cAMP-regulated guanine nucleotide exchange factor 4 (EPAC2) (AID 1645884).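 Note: nucleotide exchange releases bodipy-GDP from Rap1 and this lowers its fluorescence; % is set by controls: 0 for no effect and ±100 for the full control effect; nearly all actives have a fitted effect of over 65% in size.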
Chain of Rap guanine nucleotide exchange factor 4 (Homo sapiens) (Q8WZA2 whole entry, looked up): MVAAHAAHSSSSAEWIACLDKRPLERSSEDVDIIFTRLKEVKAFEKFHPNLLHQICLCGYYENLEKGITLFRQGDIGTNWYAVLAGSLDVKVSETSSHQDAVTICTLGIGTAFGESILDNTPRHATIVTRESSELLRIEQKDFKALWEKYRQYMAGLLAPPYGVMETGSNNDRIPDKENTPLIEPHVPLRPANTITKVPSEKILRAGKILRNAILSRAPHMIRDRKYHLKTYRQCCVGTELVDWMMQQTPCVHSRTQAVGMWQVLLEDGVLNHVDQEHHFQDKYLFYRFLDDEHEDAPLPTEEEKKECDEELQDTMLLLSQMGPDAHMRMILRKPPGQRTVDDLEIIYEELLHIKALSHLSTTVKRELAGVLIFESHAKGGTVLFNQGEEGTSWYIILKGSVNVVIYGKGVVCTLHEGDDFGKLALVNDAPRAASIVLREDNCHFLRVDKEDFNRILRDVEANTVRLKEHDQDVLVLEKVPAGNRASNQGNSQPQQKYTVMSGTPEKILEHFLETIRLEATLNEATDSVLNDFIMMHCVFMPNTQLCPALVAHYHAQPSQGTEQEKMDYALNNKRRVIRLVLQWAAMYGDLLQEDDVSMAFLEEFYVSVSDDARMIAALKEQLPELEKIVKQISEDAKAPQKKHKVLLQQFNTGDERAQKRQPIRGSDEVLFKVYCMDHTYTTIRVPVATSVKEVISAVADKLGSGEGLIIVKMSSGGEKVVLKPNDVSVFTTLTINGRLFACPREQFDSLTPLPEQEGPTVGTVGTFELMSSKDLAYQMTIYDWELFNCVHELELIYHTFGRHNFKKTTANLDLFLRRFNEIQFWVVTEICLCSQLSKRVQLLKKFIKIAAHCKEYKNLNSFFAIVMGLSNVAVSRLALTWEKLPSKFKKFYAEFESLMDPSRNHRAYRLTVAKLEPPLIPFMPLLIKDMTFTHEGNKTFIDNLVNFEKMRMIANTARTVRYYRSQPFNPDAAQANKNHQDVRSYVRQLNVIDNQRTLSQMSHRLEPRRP
The target is the same in test [4]. The test is described as follows: Confirmatory qHTS for antagonist of cAMP-regulated guanine nucleotide exchange factor 4 (EPAC2) (AID 1645885). For activity change, negative = inhibition: % is set by controls: 0 for no effect and ±100 for the full control effect. Note: nearly all actives have a fitted effect of over 25% in size. Note: potency is the fitted concentration of half-maximal effect.
For test [5], the target named is Rap guanine nucleotide exchange factor 3 (Homo sapiens) (UniProt O95398). In words: Counterscreen qHTS for antagonist of cAMP-regulated guanine nucleotide exchange factor 3 (EPAC1) (AID 1645888).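 Note: fluorescence loss as bound BODIPY-GDP is released from Rap1B; % of control where 0% means no effect.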 The essentials:
(§1)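 Rap1B-BODIPY-GDP 250 nM + GDP 50 uM; cpds 7-pt, final 9.74 nM–152 uM (activator mode) or from 7.32 nM upwards (inhibitor mode); RT; FI 480/540 nm at 5 and 30 min, then ± cAMP, reread.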
In general terms: The purpose of a counterscreen is to sort out artefacts and off-target activity.

Test [6] has the same target. The test is described as follows: Counterscreen qHTS for agonist of cAMP-regulated guanine nucleotide exchange factor 3 (EPAC1) (AID 1645889). Note: % of control where 0% means no effect; nearly all actives have a fitted effect of over 40% in size. The method, boiled down: as §1

Experimental findings from PubChem BioAssay (NCATS) are described below.

Each structure is given as a SMILES string. Records with an inconclusive call do not appear. Values without a mark were called inactive. Calls of active or inactive are those of the source. Calls come from the whole dose curve; as a rule, active = well fitted curve in the direction sought with a large enough effect; inconclusive = small, poorly fitted or top-dose-only effect, or another doubt; inactive = no such curve, though single readings can be large; an effect the other way counts as inactive or inconclusive.

Chain of Rap guanine nucleotide exchange factor 3 (Homo sapiens) (O95398 whole entry, looked up): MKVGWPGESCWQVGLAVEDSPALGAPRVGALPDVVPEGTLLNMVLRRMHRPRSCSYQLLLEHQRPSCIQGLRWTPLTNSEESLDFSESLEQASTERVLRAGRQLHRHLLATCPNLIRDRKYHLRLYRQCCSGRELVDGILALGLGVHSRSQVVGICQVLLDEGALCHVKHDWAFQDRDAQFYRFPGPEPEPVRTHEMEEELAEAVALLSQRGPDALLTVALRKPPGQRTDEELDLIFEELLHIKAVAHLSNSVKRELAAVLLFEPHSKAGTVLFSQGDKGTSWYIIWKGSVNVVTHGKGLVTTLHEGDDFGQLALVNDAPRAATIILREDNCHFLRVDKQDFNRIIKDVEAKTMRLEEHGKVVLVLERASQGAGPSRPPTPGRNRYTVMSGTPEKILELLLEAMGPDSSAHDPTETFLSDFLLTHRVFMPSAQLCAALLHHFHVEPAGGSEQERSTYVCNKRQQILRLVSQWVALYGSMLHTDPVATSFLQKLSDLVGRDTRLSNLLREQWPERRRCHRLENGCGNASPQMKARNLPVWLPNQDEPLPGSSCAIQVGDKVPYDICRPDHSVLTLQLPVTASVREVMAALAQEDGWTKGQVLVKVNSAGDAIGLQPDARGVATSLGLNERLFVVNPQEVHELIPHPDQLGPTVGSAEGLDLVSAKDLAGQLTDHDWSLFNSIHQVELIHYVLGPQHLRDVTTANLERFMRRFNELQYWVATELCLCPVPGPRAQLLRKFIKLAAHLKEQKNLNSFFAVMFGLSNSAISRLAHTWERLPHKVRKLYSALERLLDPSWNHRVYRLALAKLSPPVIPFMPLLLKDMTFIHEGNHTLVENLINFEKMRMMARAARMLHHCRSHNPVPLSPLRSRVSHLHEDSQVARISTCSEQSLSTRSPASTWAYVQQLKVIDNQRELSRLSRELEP

For the molecule `CCCCn1c(N)c(N(CCOC)C(=O)c2cccc(S(=O)(=O)N(C)c3ccc(C)cc3)c2)c(=O)[nH]c1=O`, the Potency result in test [1], in test [2] and in test [4] was “inactive” throughout. Further, the activation in test [3] is -4.77% [at 17.1 µM, percent relative to cAMP agonist control]; in test [6] it was 14.6% [at 30.8 µM]. Also, the activity change, negative = inhibition in test [5] was 3.57% [at 30.8 µM].

As for `COC(=O)c1ccc(CSc2ccc3nnc(-c4cccc(F)c4)n3n2)o1`, the Potency entry in test [1], in test [2] and in test [4] was “inactive” each time. Further, the activation in test [3] was -3.47% [at 17.1 µM, percent relative to cAMP agonist control]; in test [6] it was 0.6% [at 30.8 µM]. The activity change, negative = inhibition in test [5] is -19.6% [at 30.8 µM].

Turning to `Cc1ccc(C(=O)Nc2ccccc2[N+](=O)[O-])cc1S(=O)(=O)N1CCOCC1`, the Potency entry in test [1], in test [2], in test [3], in test [4] and in test [5] was “inactive” each time.

With `COc1cc(C(C)=O)ccc1COc1ccc(C(=O)O)cc1OC`, the Potency entry in test [1], in test [2] and in test [4] was “inactive” in each case. In addition, the activation was 7.71% [at 17.1 µM, percent relative to cAMP agonist control] in test [3] and -0.313% [at 30.8 µM] in test [6]. Also, in test [5], the activity change, negative = inhibition is -10.4% [at 30.8 µM].

In the case of `CCCN1C(=O)c2[nH]nc(-c3cccc(OC)c3)c2C1c1ccccn1` (centres undefined), the Potency entry in test [1], in test [2], in test [3] and in test [5] was “inactive” each time. Further, the outcome in test [4] was “inactive [at 12.7 µM]”.

Consider `O=S(=O)(NCC1(N2CCOCC2)CCCCC1)c1ccc(Cl)cc1C(F)(F)F`, for which the Potency result in test [1], in test [2], in test [3], in test [4], in test [5] and in test [6] was “inactive” in each case.

Turning to `O=C(NN1C(=O)/C(=C\c2ccc(O)c([N+](=O)[O-])c2)SC1=S)c1ccccc1Cl`, in test [1], the Potency is 50.1 µM (active). Also, the Potency entry in test [2] and in test [4] was “inactive” in each case. Also, the activation is -1.95% [at 17.1 µM, percent relative to cAMP agonist control] in test [3] and 0.476% [at 30.8 µM] in test [6]. Also, in test [5], the activity change, negative = inhibition is -8.56% [at 30.8 µM].

On to `CCCCn1cc2c(c1-c1ccccc1Br)c(=O)n(C)c(=O)n2C`, for which the Potency entry in test [1], in test [2], in test [3], in test [4] and in test [5] was “inactive” throughout.

On to `COc1ccccc1/C=C1\SC(=S)N(NS(=O)(=O)c2ccccc2)C1=O`, for which the Potency in test [1] was 16.9 µM (active). Also, the Potency entry in test [2], in test [3], in test [4], in test [5] and in test [6] was “inactive” in each case.

For `O=C(CCCOc1ccccc1)Nc1ccc(Cl)cn1`, the Potency result in test [1], in test [2], in test [3], in test [4], in test [5] and in test [6] was “inactive” throughout.

Regarding `O=C(COC(=O)Cc1c(Cl)cccc1Cl)NCC1CCCO1` (centres undefined), the Potency entry in test [1], in test [2], in test [3], in test [5] and in test [6] was “inactive” each time. In addition, the Potency in test [4] is 75.7 µM (active).

In the case of `Cc1ccc(C2CC(=O)Oc3cc(C)c(Br)c(C)c32)cc1` (centres undefined), the Potency entry in test [1], in test [2], in test [3] and in test [5] was “inactive” in each case. Further, in test [4], the Potency was 2.13 µM (active).

Take `COC(=O)c1ccccc1NC(=O)c1nn(-c2ccc(OC)cc2)c(=O)c2c1c1ccccc1n2C`: the Potency result in test [1], in test [2], in test [3], in test [4], in test [5] and in test [6] was “inactive” each time.

In the case of `O=C(CN1CCCCC1)Nc1cc(Cl)ccc1Oc1ccccc1`, the Potency result in test [1], in test [2] and in test [3] was “inactive” in each case.

In the case of `N#Cc1c(Nc2ccccc2)sc(C(=O)c2ccccc2)c1N`, the Potency entry in test [1], in test [2] and in test [4] was “inactive” in each case. Also, in test [3], the activation was 9.46% [at 17.1 µM, percent relative to cAMP agonist control]. Also, the activity change, negative = inhibition in test [5] was 13.4% [at 30.8 µM].

As to `O=C(NCc1ccc(F)cc1)C(c1cccnc1)N(C(=O)c1csnn1)c1ccccc1` (centres undefined), the Potency entry in test [1], in test [2] and in test [4] was “inactive” each time. In test [3], the activation is -0.815% [at 17.1 µM, percent relative to cAMP agonist control]. For the same molecule, the activity change, negative = inhibition in test [5] was -0.606% [at 30.8 µM].

As for `COc1cc(/C=C2\SC(=S)N(CC(=O)O)C2=O)ccc1OS(=O)(=O)c1ccc(C)cc1`, the Potency in test [1] was 23.9 µM (active). Also, the Potency result in test [2], in test [3], in test [4], in test [5] and in test [6] was “inactive” in each case.

On to `CCOC(=O)C1CCCN(C(=O)C2(c3ccc(Cl)cc3)CCCC2)CC1` (centres undefined), for which the Potency entry in test [1], in test [2], in test [3], in test [4], in test [5] and in test [6] was “inactive” throughout.

Take `N#Cc1c(N2CCCCC2)nc(N)c2c(N)nc(SCC(=O)O)cc12`: the Potency in test [1] is 31.6 µM (active). The Potency entry in test [2] and in test [4] was “inactive” in each case. In test [3], the activation is 13.6% [at 17.1 µM, percent relative to cAMP agonist control]. Moreover, the activity change, negative = inhibition in test [5] is 35.9% [at 30.8 µM].

For `CCCn1c(=O)n(C)c(=O)c2c(SCC(=O)NCc3ccco3)nc(C3CC3)nc21`, the Potency entry in test [1], in test [2], in test [3], in test [4], in test [5] and in test [6] was “inactive” each time.

`COc1ccc(/C=N/N=C2/C(=O)Nc3ccccc32)cc1O`: the Potency result in test [1], in test [2] and in test [4] was “inactive” in each case. Moreover, in test [3], the activation was 6.47% [at 17.1 µM, percent relative to cAMP agonist control].
